Data reported in PubChem BioAssay (NCATS).
Inconclusive results are not listed. The source made the active and inactive calls. Unless noted, calls follow the shape of the dose curve; as a rule, active = well fitted curve in the direction sought with a large enough effect; inconclusive = small, poorly fitted or top-dose-only effect, or another doubt; inactive = no such curve, though single readings can be large; an effect the other way counts as inactive or inconclusive.

Key:
[1] = Cell Viability - BJ (AID 421; calls by dose curve;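 also: potency is read from the fitted curve at half-maximal effect; cells exposed to compound for 40 hours at 37 °C before readout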); conditions: BJ fibroblast viability, qHTS
Summary of the method: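 Luminescent ATP signal (CellTiter-Glo, 20 min at room temperature) served as the read-out of viable BJ cells after 40 hours of compound treatment. Responses were scaled between DMSO and 100 uM tamoxifen, and AC50 values were obtained by Hill modeling.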

[2] = Cell Viability - Jurkat (AID 426;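 active = dose-dependent loss of cell ATP signal giving a full or clear fitted curve, ranked by lower potency value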; also: potency is read from the fitted curve at half-maximal effect); conditions: qHTS
Summary of the method: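 Luminescent ATP read-out (CellTiter-Glo, 20 min at room temperature) after 40 hr compound exposure at 37 °C of Jurkat E6-1 cells, 5000/well. Decreased ATP taken as cytotoxicity; AC50 from standard Hill equation.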

[3] = Cell Viability - Hek293 (AID 427;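 active = compounds whose dose-response curve shows a full or clear partial loss of cell viability, called from curve shape rather than a numeric limit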;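 also: potency is read from the fitted curve at half-maximal effect; cells exposed to compound for 40 hours at 37 °C before reading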); conditions: qHTS
Summary of the method: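 Luminescent ATP read-out (CellTiter-Glo, 20 min RT) after 40 hr compound exposure at 37 °C in complete medium. Signal normalized to DMSO (basal) and 100 uM tamoxifen (100% inhibition); concentration-response fitted with the standard Hill equation to give AC50.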

[4] = Cell Viability - HepG2 (AID 433; calls by dose curve;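 also: potency is read from the fitted curve at half-maximal effect; potency for ATP loss meaning cytotoxicity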); conditions: qHTS
Summary of the method: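 HepG2 cells, 1500 per well, treated 40 hr at 37 °C in complete medium; viability from intracellular ATP by CellTiter-Glo luminescence. Normalized to DMSO and 100 uM tamoxifen; AC50 from Hill fit of qHTS concentration-response.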

[5] = Cell Viability - MRC5 (AID 434; calls by dose curve;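 also: potency is read from the fitted curve at half-maximal effect; potency reflects cytotoxicity seen as loss of intracellular ATP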); conditions: MRC5 lung fibroblast viability, qHTS
Summary of the method: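 AC50 values come from Hill-equation fits of intracellular ATP loss, measured by CellTiter-Glo luminescence. Normal lung fibroblasts (MRC5) had 40 hr compound treatment at 37 C, normalized between DMSO and 100 uM tamoxifen.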

[6] = Cell Viability - SK-N-SH (AID 435; calls by dose curve; also: potency is read from the fitted curve at half-maximal effect); conditions: SK-N-SH neuroblastoma cell viability qHTS
Summary of the method: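 SK-N-SH neuroblastoma cells (1500/well) treated 40 h at 37 °C in complete medium; viability read as cellular ATP by CellTiter-Glo luminescence. Normalized to DMSO and 100 uM tamoxifen; AC50 from Hill fits of qHTS concentration-response.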

[7] = biological target: Mitogen-activated protein kinase 10 (Mus musculus) (UniProt Q61831); experiment: JNK3 AlphaScreen Assay (AID 530; active = well fitted curve in either direction with a large enough effect, not every such curve was filed as active;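 also: kinase came from lysate of stimulated human HepG2 cells; signal reports phosphorylation of biotinylated GST-cJun 1-79 at Ser73 with 10 µM ATP; % is scaled to controls: 0 for no effect and ±100 for the full control effect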); conditions: JNK3 lysate, c-Jun phosphorylation; series mostly up to 57.1 µM
Summary of the method: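 Kinase buffer: 20 mM Tris-HCl pH 7.6, 10 mM MgCl2, 1 mM DTT, 0.1 mM Na3VO4, 0.01% Tween-20; ATP 10 uM. Substrate biotin-GST-cJun(1-79), enzyme from activated HepG2 lysates. Detection by Ser73 phospho-antibody AlphaScreen.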

[8] = Cell Viability - N2a (AID 540); conditions: N2a mouse neuroblastoma cell viability; activity change, negative = cytotoxicity: at 92.2 µM (top of the series);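 also: plate controls were DMSO alone for no effect and tamoxifen control for full effect; nearly all actives have a fitted effect of over 45% in size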
Summary of the method: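 N2a mouse neuroblastoma, 1500 cells/well, 5 hr settle; compound 40 hr, 37 °C; CellTiter-Glo 20 min RT; luminescence; Hill-fit AC50.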

[9] = Cell Viability - NIH 3T3 (AID 541); conditions: NIH 3T3 cell viability, qHTS; activity change, negative = cytotoxicity: at 92.2 µM (top of the series);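 also: plate controls were DMSO alone for no effect and tamoxifen positive control for full effect; nearly all actives have a fitted effect of over 25% in size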
Summary of the method: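 qHTS format; 40 hr compound exposure, 37 °C; CellTiter-Glo luminescence (cellular ATP) read-out after 20 min at RT. Decrease in ATP = cytotoxicity; AC50 from standard Hill fit.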

[10] = Cell Viability - HUV-EC-C (AID 542); conditions: HUV-EC-C endothelial cell viability, qHTS; series mostly up to 92.2 µM; also: % is scaled to controls: 0 for no effect and ±100 for the full control effect; nearly all actives have a fitted effect of over 35% in size
Summary of the method: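 Luminescent ATP read-out (CellTiter-Glo, 20 min room temperature) after 40 hr compound treatment of HUV-EC-C cells at 37 °C. Concentration-response data fitted with the standard Hill equation to give AC50; tamoxifen and doxorubicin served as positive controls.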

[11] = Cell Viability - H-4-II-E (AID 543); conditions: H-4-II-E rat hepatoma viability; series mostly up to 92.2 µM; also: % is scaled to controls: 0 for no effect and ±100 for the full control effect; nearly all actives have a fitted effect of over 35% in size
Summary of the method: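 qHTS, rat hepatoma H-4-II-E, 1500 cells/well; 40 hr compound exposure, 37 °C; CellTiter-Glo ATP luminescence after 20 min RT; AC50 by standard Hill fit.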

[12] = Cell Viability - SH-SY5Y (AID 544); conditions: SH-SY5Y neuroblastoma cell viability; viability change, negative = cytotoxic: at 92.2 µM (top of the series); also: nearly all actives have a fitted effect of over 55% in size
Summary of the method: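 SH-SY5Y, 1500 cells/well, 5 hr pre-incubation 37 °C; cpd 40 hr 37 °C; CellTiter-Glo 20 min RT; luminescence (ATP) read. qHTS concentration-response, Hill fit → AC50. Tamoxifen, doxorubicin as positive controls.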

[13] = Cell Viability - Renal Proximal Tubule (AID 545); conditions: renal proximal tubule cells viability, primary cells of rat origin; series mostly up to 91.7 µM; also: nearly all actives have a fitted effect of over 40% in size
Summary of the method: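 Rat renal proximal tubule primary cells, 1000/well, exposed to compounds for 40 hr at 37 °C in complete medium; cellular ATP read by CellTiter-Glo luminescence. AC50 from concentration-response fitted with standard Hill equation.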

[14] = Cell Viability - Mesenchymal (AID 546); conditions: mesenchymal cells viability, qHTS; series mostly up to 91.7 µM;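 also: cells exposed to compound for 40 hours before reading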
Summary of the method: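 CellTiter-Glo luminescence (intracellular ATP, 20 min room temperature) after 40 hr compound exposure at 37 °C of 1000 glomerulus-derived human kidney mesenchymal cells/well; AC50 values obtained by fitting qHTS concentration-response data to the Hill equation.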

[15] = Cellular Toxicity (caspase-3) HepG2 (AID 654); conditions: HepG2 caspase-3 activation, luminescence; series mostly up to 92.2 µM;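 also: cells exposed to compound for 16 hours before reading; 0% = DMSO alone and 100% = caspase signal from 100 µM tamoxifen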
Summary of the method: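 Luminescent Caspase-Glo 3/7 readout after 16 hr compound exposure of human hepatocellular carcinoma HepG2 cells at 37 °C; qHTS concentration-response, normalized DMSO = 0%, 100 uM tamoxifen = 100%; AC50 by standard Hill equation.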

[16] = Cellular Toxicity (caspase-3) Jurkat (AID 655); conditions: Jurkat caspase-3 activation, luminescence; caspase-3 activation: at 92.2 µM (top of the series), DMSO = 0%, tamoxifen = 100%;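 also: cells exposed to compound for 16 h at 37 °C before reading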
Summary of the method: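 Jurkat cells (5000/well) in complete medium exposed 16 h at 37 C; caspase-3/7 activity read by Caspase-Glo luminescence after 20 min at room temperature. Normalized to DMSO and 100 uM tamoxifen; AC50 from Hill fits.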

[17] = Cellular Toxicity (caspase-3) HUV-EC-C (AID 656); conditions: HUV-EC-C cells, caspase-3 activation (apoptosis), vehicle = 0, 100 µM tamoxifen = 100%; series mostly up to 92.2 µM
Summary of the method: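 HUV-EC-C cells (1000/well) in complete medium, compound-treated 16 h at 37 °C; caspase-3/7 activity read by Caspase-Glo 3/7 luminescence. Normalized to DMSO (basal) and 100 uM tamoxifen (100%); AC50 from Hill-equation concentration-response fits.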

[18] = Cellular Toxicity (caspase-3) SHSY5Y (AID 657); conditions: SH-SY5Y caspase-3 activation, DMSO zero, 10 µM staurosporine = 100%; series mostly up to 91.7 µM
Summary of the method: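 SH-SY5Y human neuroblastoma cells, 1500/well, exposed to compound for 16 hours at 37 °C in complete medium. Caspase-3/7 activity read by Caspase-Glo luminescence after 1 hr at room temperature, normalized to DMSO and 10 uM staurosporine; AC50 from Hill fit.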

[19] = Cellular Toxicity (caspase-3) BJ (AID 658); conditions: BJ fibroblasts, luminescence, normalized: DMSO 0%, staurosporine 100%; series mostly up to 91.7 µM
Summary of the method: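 Caspase-Glo 3/7 luminescence, read 1 hr after reagent at room temperature, in normal BJ fibroblasts exposed 16 hours at 37 °C. AC50 values from Hill-equation concentration-response, scaled between DMSO basal and 10 uM staurosporine as 100%.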

[20] = Cellular Toxicity (caspase-3) MRC-5 (AID 659); conditions: MRC-5 cells, luminescence, normalized: DMSO 0%, 10 µM staurosporine 100%; series mostly up to 91.7 µM
Summary of the method: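 Luminescent Caspase-Glo 3/7 read-out (1 h, room temperature) after a 16 h, 37 °C compound exposure of MRC-5 lung fibroblasts at 1500 cells/well. Concentration-response AC50 from Hill equation; 0% DMSO, 100% 10 uM staurosporine.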

Fc1ccccc1
inactive: Potency [1] > 92 µM | Potency [2] > 92 µM | Potency [3] > 92 µM | Potency [4] > 92 µM | Potency [5] > 92 µM | Potency [6] > 92 µM | outcome [7] | activity change, negative = cytotoxicity [8] 2.48% | Potency [9] | Potency [10] | Potency [11] | Potency [12] | Potency [13] | Potency [14] | Potency [15] | caspase-3 activation [16] 0.771% | outcome [17] | outcome [18] | outcome [19] | outcome [20]

O=C(O)c1ccc(Cl)c(Cl)c1
inactive: Potency [1] > 92 µM | Potency [2] > 92 µM | Potency [3] > 92 µM | Potency [4] > 92 µM | Potency [5] > 92 µM | Potency [6] > 92 µM | outcome [7] | activity change, negative = cytotoxicity [8] 1.1% | Potency [9] | Potency [10] | Potency [11] | Potency [12] | Potency [13] | Potency [14] | Potency [15] | caspase-3 activation [16] -1.55% | outcome [17] | outcome [18] | outcome [19] | outcome [20]

CN(C)CCCCl
inactive: Potency [1] > 92 µM | Potency [2] > 92 µM | Potency [3] > 92 µM | Potency [4] > 92 µM | Potency [5] > 92 µM | Potency [6] > 92 µM | outcome [7] | activity change, negative = cytotoxicity [8] -0.582% | Potency [9] | Potency [10] | Potency [11] | Potency [12] | Potency [13] | Potency [14] | Potency [15] | caspase-3 activation [16] 1.76% | outcome [17] | outcome [18] | outcome [19] | outcome [20]

Cc1ccc(C)cc1
inactive: Potency [1] > 92 µM | Potency [2] > 92 µM | Potency [3] > 92 µM | Potency [4] > 92 µM | Potency [5] > 92 µM | Potency [6] > 92 µM | outcome [7] | activity change, negative = cytotoxicity [8] -13.5% | Potency [9] | Potency [10] | Potency [11] | Potency [12] | Potency [13] | Potency [14] | Potency [15] | caspase-3 activation [16] 2.23% | outcome [17] | outcome [18] | outcome [19] | outcome [20]

CCCCN(CCO)CCCC
inactive: Potency [1] > 92 µM | Potency [2] > 92 µM | Potency [3] > 92 µM | Potency [4] > 92 µM | Potency [5] > 92 µM | Potency [6] > 92 µM | outcome [7] | activity change, negative = cytotoxicity [8] -15.2% | Potency [9] | Potency [10] | Potency [11] | Potency [12] | Potency [13] | Potency [14] | Potency [15] | caspase-3 activation [16] -0.474% | outcome [17] | outcome [18] | outcome [19] | outcome [20]

C=Cc1ccccn1
inactive: Potency [1] > 92 µM | Potency [2] > 92 µM | Potency [3] > 92 µM | Potency [4] > 92 µM | Potency [5] > 92 µM | Potency [6] > 92 µM | outcome [7] | activity change, negative = cytotoxicity [8] 5.72% | Potency [9] | Potency [10] | Potency [11] | Potency [12] | Potency [13] | Potency [14] | Potency [15] | caspase-3 activation [16] 0.756% | outcome [17] | outcome [18] | outcome [19] | outcome [20]

CC(C=O)Cc1ccc(C(C)(C)C)cc1 (configuration not stated)
inactive: Potency [1] > 92 µM | Potency [2] > 92 µM | Potency [3] > 92 µM | Potency [4] > 92 µM | Potency [5] > 92 µM | Potency [6] > 92 µM | outcome [7] | activity change, negative = cytotoxicity [8] -7.79% | Potency [9] | Potency [10] | Potency [11] | Potency [12] | Potency [13] | Potency [14] | Potency [15] | caspase-3 activation [16] 2.85% | outcome [17] | outcome [18] | outcome [19] | outcome [20]

O=Cc1ccccc1Cl
inactive: Potency [1] > 92 µM | Potency [2] > 92 µM | Potency [3] > 92 µM | Potency [4] > 92 µM | Potency [5] > 92 µM | Potency [6] > 92 µM | outcome [7] | activity change, negative = cytotoxicity [8] -4.91% | Potency [9] | Potency [10] | Potency [11] | Potency [12] | Potency [13] | Potency [14] | Potency [15] | caspase-3 activation [16] 7.22% | outcome [17] | outcome [18] | outcome [20]

C/C=C(/C)C#N
inactive: Potency [1] > 92 µM | Potency [2] > 92 µM | Potency [3] > 92 µM | Potency [4] > 92 µM | Potency [5] > 92 µM | Potency [6] > 92 µM | outcome [7] | activity change, negative = cytotoxicity [8] -3.64% | Potency [9] | Potency [10] | Potency [11] | Potency [12] | Potency [13] | Potency [14] | Potency [15] | caspase-3 activation [16] 1.22% | outcome [17] | outcome [18] | outcome [19] | outcome [20]

COCCOC(=O)c1ccccc1C(=O)OCCOC
inactive: Potency [1] > 92 µM | Potency [2] > 92 µM | Potency [3] > 92 µM | Potency [4] > 92 µM | Potency [5] > 92 µM | Potency [6] > 92 µM | outcome [7] | activity change, negative = cytotoxicity [8] 4.24% | Potency [9] | Potency [10] | Potency [11] | Potency [12] | Potency [13] | Potency [14] | Potency [15] | caspase-3 activation [16] 0.0969% | outcome [17] | outcome [19] | outcome [20]

CC/C=C/C#N
inactive: Potency [1] > 92 µM | Potency [2] > 92 µM | Potency [3] > 92 µM | Potency [4] > 92 µM | Potency [5] > 92 µM | Potency [6] > 92 µM | outcome [7] | activity change, negative = cytotoxicity [8] -7.86% | Potency [9] | Potency [10] | Potency [11] | Potency [12] | Potency [13] | Potency [14] | Potency [15] | caspase-3 activation [16] -0.0351% | outcome [17] | outcome [18] | outcome [20]
